In PubChem BioAssay AID1851 (National Center for Advancing Translational Sciences (NCATS), 2009):
Where “and” joins values, the source holds several entries; their conditions need not be identical. Equal values may be shown once. The whole screen tested about 16,000 compounds, of which about 5,100 (32%) were called active. Roughly 25% stayed inconclusive and do not appear here. This is one part of the list. Values without a mark were called inactive. The call rests on the fitted dose curve; in most records, active means well fitted curve in the direction sought with a large enough effect; inconclusive means small, poorly fitted or top-dose-only effect, or effect the other way; inactive means no such curve, though single readings can be large or run the other way.

target: Cytochrome P450 3A4 (Homo sapiens) (UniProt P08684); assay: Cytochrome panel assay with activity outcomes; settings: recombinant CYP, pro-luciferin dealkylation, luminescence, p450-cyp3a4; series mostly up to 57.1 µM
Sequence (P08684 whole entry, looked up): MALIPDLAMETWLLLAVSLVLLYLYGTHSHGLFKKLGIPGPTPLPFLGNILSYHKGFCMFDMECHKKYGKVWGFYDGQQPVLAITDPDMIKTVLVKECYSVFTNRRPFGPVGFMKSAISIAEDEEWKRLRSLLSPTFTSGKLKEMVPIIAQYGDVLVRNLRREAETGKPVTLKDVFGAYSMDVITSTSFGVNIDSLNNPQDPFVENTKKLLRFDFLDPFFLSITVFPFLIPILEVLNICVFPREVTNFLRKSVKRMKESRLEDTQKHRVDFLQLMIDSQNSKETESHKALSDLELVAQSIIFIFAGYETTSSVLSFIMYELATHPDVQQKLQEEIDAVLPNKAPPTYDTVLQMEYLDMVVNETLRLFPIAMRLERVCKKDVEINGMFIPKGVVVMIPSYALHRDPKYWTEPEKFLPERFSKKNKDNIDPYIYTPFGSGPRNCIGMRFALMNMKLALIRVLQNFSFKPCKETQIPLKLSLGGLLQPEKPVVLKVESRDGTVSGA
On the % scale 0 is the no-effect control and ±100 the full control effect.

SMILES | activity, negative = inhibition | AC50
COc1ccccc1NC(=O)C1=C(C)Nc2nnnn2C1c1cccc(Br)c1 (stereo unspecified) | – | 2.51 µM (active)
CC(C)C(O)(C(C)C)C(C)C | -4.9% [at 11.4 µM] | –
CCCCN1C(=O)C(NC(=O)c2cccnc2)(C(F)(F)F)C2=C1CC(C)(C)CC2=O (stereo unspecified) | – | 7.94 µM (active)
O=C(CSc1nnc(-c2cccc(S(=O)(=O)N3CCOCC3)c2)n1C1CCCCCC1)NCc1ccccc1 | – | 2.51 µM (active)
Cc1cnc(CNc2ncncc2-c2ccc(N(C)C)cc2)cn1 | – | 2 µM (active)
O=C(O)CCC(=O)Nc1ccc2ccccc2c1 | -3.97% [at 11.4 µM] | –
O=S(=O)(c1ccccc1)N1CCC2(CCCN(c3ncccn3)C2)CC1 | – | 12.6 µM (active)
Cc1nc2c(ccc3nc(NC(=O)c4ccc5c(c4)OCCO5)sc32)s1 | – | 6.31 µM (active)
CC(=O)N(CC(=O)O)c1ccccc1C(=O)O | – | inactive
O=c1c(-c2ccc(F)cc2)nc2cnc(N3CCOCC3)nc2n1C1CC1 | – | inactive
O=C1Nc2cc(C(=O)N3CCOCC3)ccc2SC1N1CCOCC1 (stereo unspecified) | – | inactive
Cc1cc(Cc2c(C)c(C)c(Cc3cc(C)cc(C(C)(C)C)c3O)c(C)c2C)c(O)c(C(C)(C)C)c1 | 0.196% [at 11.4 µM] | –
CCc1ccc(NC(=O)C2CCN(S(=O)(=O)c3c(C)[nH]c(=O)[nH]c3=O)CC2)cc1 | – | inactive
COC(=O)/C=C\CCc1coc(/C=C\CNC(=O)OC)n1 | -19.3% [at 11.4 µM] | –
O=C(COc1ccc(Cl)cc1)NCCC1=CCCCC1 | -14.7% [at 11.4 µM] | –
O=C1/C(=C\c2ccccn2)SC(=S)N1Nc1ncc(C(F)(F)F)cc1Cl | – | 3.16 µM (active)
CCCc1nn2c(=O)c(C(c3ccc(C)cc3)c3c(O)nc4sc(CCC)nn4c3=O)c(O)nc2s1 | -0.554% [at 2.29 µM] | –
CCOc1ccc(N2C(=O)CN=C2Nc2ccccc2F)cc1 | 3.08% [at 2.29 µM] | –
CC(C)(C)NC(=O)C(Cc1ccccc1)NS(=O)(=O)c1ccc2c(c1)CCC(=O)N2 (stereo unspecified) | – | 3.16 µM (active)
CN1CCC2(CC1)CCN(C(=O)c1cc(C(F)(F)F)cc(C(F)(F)F)c1)CC2 | – | inactive
Cc1cnc(NC(=O)CCCc2nc3ccccc3s2)s1 | – | 2 µM (active)
CCN(CC)CCNC(=O)c1cc(S(C)(=O)=O)ccc1OC | – | inactive
CC(=O)c1cc2c(cc1NC(=O)c1c(-c3ccccc3)noc1C)OCO2 | – | 1.58 µM (active)

SMILES | activity, negative = inhibition | AC50
CN1CCN(c2ncc3nc(-c4cccc(C#N)c4)c(=O)n(CCC#N)c3n2)CC1 | – | inactive
Cc1cc(C)c2nc3c(c([C@H](O)[C@@H]4CCCCN4)c2c1)CC/C3=C/c1ccc(Cl)cc1 | -1.86% [at 11.4 µM] | –
CCOC(=O)c1c(C)oc2c1c(C=NC1CCS(=O)(=O)C1)c(O)c1ccccc12 (stereo unspecified) | – | inactive
NCCCCCCNS(=O)(=O)c1cccc2c(Cl)cccc12 | – | 3.98 µM (active) and 2.51 µM (active)
CCC(=O)NC(Nc1sc2c(c1C(=O)OC)CCCC2)(C(F)(F)F)C(F)(F)F | -7.25% [at 2.29 µM] | –
O=C(c1ccc(Cl)cc1)N1CCCC(c2ccccc2)=N1 | 13% [at 2.29 µM] | –
Nc1cc(C(=O)O)[nH]c(=O)n1 | -11.2% [at 11.4 µM] | –
CCCc1nnc(SCC(=O)N2CCCC(C)C2)n1CC1CCCO1 (stereo unspecified) | – | 8.91 µM (active)
NS(=O)(=O)c1cccc2c1c([N+](=O)[O-])cc1nc(O)c(O)nc12 | – | inactive
O=C(CCN1C(=O)C2C3C=CC(C3)C2C1=O)Nc1ccc2ncccc2c1 (stereo unspecified) | – | 2.51 µM (active)
Cc1c(NC(=O)CCCOc2ccccc2)cccc1[N+](=O)[O-] | – | 14.1 µM (active)
Cn1ncc(C#N)c1/N=C/N1CCCCCC1 | – | inactive
Cc1cn([C@H]2C[C@H](O)[C@@H](COC(N)=O)O2)c(=O)[nH]c1=O | -22.2% [at 11.4 µM] | –
O=C1CCCC=C1[C@H](O)c1ccc([N+](=O)[O-])cc1 | -12.2% [at 11.4 µM] | –
COc1cccc(-c2cncnc2NCc2cnc(C)cn2)c1 | – | 1.58 µM (active)
Cc1cc2cccc(C)c2nc1SCC(=O)N(C)c1nc(-c2ccccc2)cs1 | – | inactive
COc1ccc(C(=O)Nc2cccc(/C(C)=N/NC(=O)c3ccc([N+](=O)[O-])cc3)c2)cc1OC | -28.5% [at 2.29 µM] | –
O=C(O)NCC1CCCCC1 (tested in a mixture with another compound) | -26.5% [at 11.4 µM] | –
NS(=O)(=O)c1ccc(N=Nc2nc3[nH]cnc(=S)c3[nH]2)cc1 | -11.9% [at 11.4 µM] | –
NCCCCCCCCCCNS(=O)(=O)c1cccc2c(Cl)cccc12 | – | 2.51 µM (active)
O=C(O)c1ccc(C(=O)c2ccccc2C(=O)O)cc1C(=O)O | -0.636% [at 11.4 µM] | –
COc1ccccc1CNS(=O)(=O)c1ccc2[nH]cc(C(=O)O)c(=O)c2c1 | – | inactive
COC(=O)c1nnn(Cc2ccccc2)c1N | – | inactive

SMILES | activity, negative = inhibition | AC50
O=C(O)c1nn(-c2ccccc2)ccc1=O | -15.6% [at 11.4 µM] | –
Cc1sc2nc(C3CC3)nc(SCC(=O)N3CC(=O)Nc4ccccc43)c2c1C | – | 2.24 µM (active)
CN(C)CC[C@H](c1ccc(Br)cc1)c1ccccn1 | – | inactive
C=CCn1c(SCC(=O)N2CCc3ccccc3C2)nc2ccccc2c1=O | – | 2.51 µM (active)
c1ccc2c3c([nH]c2c1)[C@@H]1[C@H]2CC[C@H]([C@H]4CCCN[C@H]42)N1CC3 | -11.2% [at 25.6 µM] | –
Nc1ncc(-c2ccccc2)n1CC1CCCO1 (stereo unspecified) | – | 7.08 µM (active)
CC(C)CC(=O)O/N=C1\C(=O)N(c2ccccc2)c2ccccc21 | 18.9% [at 2.29 µM] | –
CCC(C)(C)n1nnnc1C(C(C)C)N(Cc1ccco1)Cc1cc2cc3c(cc2[nH]c1=O)OCO3 (stereo unspecified) | – | 1 µM (active)
Cc1ccc2cc3cc(C(=O)N4CCCCC4C)oc3nc2c1 (stereo unspecified) | – | 12.6 µM (active)
O=c1nc2ccccc2c2n1CC(CN1CCN(c3cccc(Cl)c3)CC1)N2 (stereo unspecified) | – | inactive
NCCc1nc(-c2nc(C(=O)O)cs2)cs1 | -14.8% [at 11.4 µM] | –
CC(C)c1ccc(NC(=O)N(CCc2nc3ccccc3[nH]2)C2CCCC2)cc1 | -18.7% [at 2.29 µM] | –
CC(=O)Nc1ccc(OC[C@@H](O)CNC(C)C)cc1 | – | inactive
Cc1c(-n2cc(C(=O)c3cc(Cl)ccc3O)cc(C#N)c2=O)c(=O)n(-c2ccccc2)n1C | – | inactive
c1ccc(CN2CC[C@@H](CNc3ncnc4ccccc34)C2)cc1 | -19.3% [at 11.4 µM] | –
NS(=O)(=O)c1cc2c(cc1Cl)=NC(CCC(=O)O)=NS=2(=O)O | 15.3% [at 11.4 µM] | –
O=S(=O)(NCCCCCCc1ccccc1)c1cccc2c(Cl)cccc12 | – | 2.51 µM (active)
CNc1cc(N2CCCCCC2)ccc1[N+](=O)[O-] | -20.1% [at 2.29 µM] | –
O=C(NC1CCCCC1)C1CC=CCC1C(=O)OCC(Cl)=C(Cl)Cl (stereo unspecified) | – | 7.94 µM (active)
CC(Oc1ccccc1)c1ccnn1S(=O)(=O)c1ccccc1 (stereo unspecified) | -13.1% [at 11.4 µM] | –
CCCc1cc2c(cc1NC(=O)c1ccccc1C)OCO2 | – | 2.51 µM (active)
COc1ccccc1CNc1ncnc2ccc(-c3ccc4c(c3)OCO4)cc12 | – | 1.26 µM (active)
O=C1C=C[C@@H](O)[C@H]2[C@@H]3C(=O)N(c4cccc(Oc5ccccc5)c4)C(=O)[C@@H]3CC[C@H]12 | -11.6% [at 11.4 µM] | –

SMILES | activity, negative = inhibition | AC50
O=C(O)c1c(-c2c3ccc(=O)cc-3oc3cc(O)ccc23)cc2ccccc2c1-c1ccccc1 | -8.67% [at 11.4 µM] | –
O=C(O)CCCCCn1c(SCC(=O)N2CCCC2)nc2ccsc2c1=O | – | inactive
O=C(NC1CCCCC1)c1ccc(COCC(F)(F)F)o1 | – | inactive
CCOC(=O)N1CCN(c2c(-c3ccccc3)c3cc(Cl)ccc3[nH]c2=O)CC1 | – | inactive
COc1cc(C(=O)Nc2cc(C(F)(F)F)ccc2Cl)cc(OC)c1OC | – | 15.8 µM (active)
C[n+]1cn(CC(O)COCc2ccccc2)c2ccccc21 (stereo unspecified) | – | inactive
c1cncc(-c2cncnc2NCc2cccs2)c1 | – | 2 µM (active)
O=C(C1CCCN(S(=O)(=O)c2cccc3nsnc23)C1)N1CC=C(c2ccccc2)CC1 (stereo unspecified) | – | 6.31 µM (active)
COC(=O)c1ccccc1N/C=C1\CCc2c(c(C)nn2-c2ccccn2)C1=O | – | 14.1 µM (active)
Cc1cc(NC(=O)COC(=O)c2ccc(NS(=O)(=O)c3ccc(C)c(C)c3)cc2)no1 | – | 5.01 µM (active)
CC(C)CO/N=C1/C[C@@H](O)[C@@H](O)[C@@H]2[C@H]3C(=O)N(c4ccc(F)cc4F)C(=O)[C@@H]3CC[C@H]12 | -8.15% [at 11.4 µM] | –
N[C@@H](C(=O)O)c1cc(O)ccc1Cl | – | 15.8 µM (active)
N[C@H](CCCP(=O)(O)O)C(=O)O | – | inactive
CCOc1[nH]n(-c2ccc(Cl)cc2)c(=O)c1C=Nc1ccc(Cl)cc1 | – | inactive
COCCn1c(=O)c(-c2cccs2)nc2cnc(N3CCNCC3)nc21 | – | 15.8 µM (active)
c1ccc(CN(CC2=NCCN2)c2ccccc2)cc1 | – | inactive
COc1ccc(C2C(=O)N(CCc3ccccc3)CC(=O)N2C2CCCC2)cc1 (stereo unspecified) | – | 6.31 µM (active)
CNc1cc(-c2ccccc2C)ncn1 | – | inactive
CO[C@@H]1COC(=O)[C@H](C)NC(=O)[C@@H](C)COC(=O)CCC[C@H]1C | -21.6% [at 11.4 µM] | –
Clc1ccc2c(c1)C1=C(C(c3ccncc3)O2)C(c2ccc(Br)cc2)n2ncnc2N1 (stereo unspecified) | – | 2.51 µM (active)
CC(C)OC(=O)c1cc2c(ccn2C)n1CC(=O)N1CCC(Cc2ccccc2)CC1 | – | 7.08 µM (active)
COc1cccc(CNC(=O)CCNC(=O)Cn2ccc3ccccc3c2=O)c1 | – | 14.1 µM (active)
